Assay outcomes as filed in PubChem BioAssay.
HP1b chromo inh: inhibitors of HP1-beta chromodomain binding to methylated histone tails | P83916 | AlphaScreen HP1-beta / biotin-H3K9me3 peptide binding | Potency, µM (titrated, usually from 114 µM), without a hit: at the highest dose activity change, negative = inhibition, usual class: inhibitors | actives 0.56% (n = 390,000) | AID 540317; further: potency means the concentration at half of the fitted maximal effect; nearly all actives have a fitted effect of over 70% in size
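AlphaScreen: HP1-beta (50 nM) preformed 30 min with biotin-H3(1-18)K9me3 peptide (50 nM) in PBS pH 7.4, 0.01% Tween-20. Compound added for 30 min at RT, then streptavidin donor/nickel chelate acceptor beads (10 ug/mL) for 30 min.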
G9a block: blocks human histone lysine methyltransferase G9a; Q96KQ7; G9a H3K9 monomethylation, AlphaScreen, 2 h; Potency, µM (top dose mostly 102 µM), without a hit: at the highest dose activity, negative = inhibition, hits mostly inhibitors; actives 8.8% (n = 350,000); further: potency means the concentration at half of the fitted maximal effect; on the % scale 0 is the no-effect control and ±100 the full control effect; nearly all actives have a fitted effect of over 75% in size
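AlphaScreen read-out: biotin-H3K9 peptide (500 nM) methylation by 20 nM enzyme with 20 uM SAM, 2 h at room temperature after 15 min compound preincubation; anti-monomethyl H3K9 antibody plus donor/acceptor beads, 10 min dark.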
CtBP-E1A blk: blocks the CtBP interaction with E1A. AlphaScreen GST-E1A/His-CtBP binding, 1536-well; stronger effect = lower value. actives 0.49% (n = 340,000). activity change, % (concentration not given with the values); in the data active means activity change below about -65%; inconclusive means mostly about -30% to -63%; further: on the % scale 0 is the no-effect control and ±100 the full control effect
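Steps: dispense buffer (Tris pH 8.0, NaCl 300 mM, TCEP 1 mM, BSA, Tween 20); add 5X protein mix (GST-E1A, His-CtBP, 125 nM each); pin 23 nL compound; 2 h at 37 °C, dark; add 5X beads (50 ug/mL); 1 h; read.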
Six1-Eya2 blk: inhibitors of human Six1/Eya2 interaction; Q15475+O00167; AlphaScreen GST-Six1/His-Eya2 binding, biochemical; stronger effect = lower value; activity change, % (concentration not given with the values); actives 0.56% (n = 360,000); in the data active means activity change below about -65%; inconclusive means mostly about -30% to -63%; further: on the % scale 0 is the no-effect control and ±100 the full control effect
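Six1/Eya2 binding was read as AlphaScreen signal after compounds were pinned into GST-Six1 plus His-tagged Eya2 (5X stock 250/500 nM) in pH 8.0 Tris/NaCl/TCEP buffer, beads added, then incubated 1 h, 37 C, dark.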
JMJD2A Tudor inh: inhibitors of human JMJD2A Tudor domain; AlphaScreen JMJD2A-Tudor / H3K4me3 peptide binding; AID 504339; Potency, µM (series often up to 114 µM), for inactives: top-dose activity change, negative = inhibition, most hits filed as inhibitors; O75164; actives 4.4% (n = 390,000); further: potency means the concentration at half of the fitted maximal effect; on the % scale 0 is the no-effect control and ±100 the full control effect; nearly all actives have a fitted effect of over 50% in size
Target sequence (O75164 whole entry, looked up, the tested form may be a part): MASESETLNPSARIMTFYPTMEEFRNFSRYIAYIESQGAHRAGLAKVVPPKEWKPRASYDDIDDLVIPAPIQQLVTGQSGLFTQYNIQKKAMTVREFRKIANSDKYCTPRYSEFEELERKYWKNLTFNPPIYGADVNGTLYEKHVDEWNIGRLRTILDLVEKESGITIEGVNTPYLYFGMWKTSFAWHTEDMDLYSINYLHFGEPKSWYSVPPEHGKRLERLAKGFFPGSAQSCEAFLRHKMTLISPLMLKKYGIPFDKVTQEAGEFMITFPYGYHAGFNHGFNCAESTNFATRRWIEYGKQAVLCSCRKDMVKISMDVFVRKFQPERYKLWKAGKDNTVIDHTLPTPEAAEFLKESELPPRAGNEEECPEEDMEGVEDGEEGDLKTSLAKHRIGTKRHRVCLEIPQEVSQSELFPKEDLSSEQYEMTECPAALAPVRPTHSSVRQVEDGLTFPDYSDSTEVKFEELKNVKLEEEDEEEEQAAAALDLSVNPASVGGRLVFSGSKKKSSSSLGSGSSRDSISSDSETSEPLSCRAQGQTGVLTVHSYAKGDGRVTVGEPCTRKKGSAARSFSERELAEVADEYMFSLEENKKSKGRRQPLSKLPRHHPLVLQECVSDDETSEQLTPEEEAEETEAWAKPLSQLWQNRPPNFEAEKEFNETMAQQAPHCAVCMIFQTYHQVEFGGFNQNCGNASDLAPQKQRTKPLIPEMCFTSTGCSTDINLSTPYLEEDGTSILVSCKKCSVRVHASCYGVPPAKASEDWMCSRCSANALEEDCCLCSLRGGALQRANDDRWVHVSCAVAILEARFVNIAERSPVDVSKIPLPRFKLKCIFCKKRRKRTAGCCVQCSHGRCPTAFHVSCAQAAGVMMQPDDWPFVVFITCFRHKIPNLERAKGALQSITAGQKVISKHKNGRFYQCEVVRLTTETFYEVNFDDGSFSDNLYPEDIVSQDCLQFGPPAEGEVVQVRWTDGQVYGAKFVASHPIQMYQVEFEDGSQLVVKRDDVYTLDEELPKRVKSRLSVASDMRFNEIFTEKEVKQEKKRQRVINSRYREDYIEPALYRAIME
BAZ2B inh: inhibitors of human BAZ2B bromodomain; Potency, µM (highest dose often 114 µM), for the others: at the highest dose activity change, negative = inhibition, usual class: inhibitors; actives 4.4% (n = 360,000); AlphaScreen BAZ2B-H3K14Ac peptide displacement; Q9UIF8; AID 504333; further: potency means the concentration at half of the fitted maximal effect; on the % scale 0 is the no-effect control and ±100 the full control effect; nearly all actives have a fitted effect of over 60% in size
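Protein-peptide AlphaScreen: BAZ2B 50 nM, b-H3K14Ac 50 nM, 1x PBS pH 7.4 + 0.01% Tween-20. Preincubation 30 min RT; cpd 30 min RT (top 110 uM); beads 20 min RT, light-protected.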
Active calls of the source: *; [ ] = dose if it differs, or a comment. Only some compounds are listed: those with a hit (about 10% of all), similar ones and a draw of the others. Unless noted, the call rests on the fitted dose curve; in most records, active means well fitted inhibition curve with a large enough effect; inconclusive means small, poorly fitted or top-dose-only effect; inactive means no such curve, though single readings can be large or run the other way.

CCN1CCN(c2ncnc3c2c(-c2ccccc2)cn3-c2ccc(F)cc2)CC1 was read as HP1b chromo inh 27%, G9a block inconclusive, CtBP-E1A blk -6, Six1-Eya2 blk -2, JMJD2A Tudor inh 40µM* and BAZ2B inh inconclusive.
Screening CC(=O)C1=C(O)C(=O)N(CCc2c[nH]c3ccccc23)C1c1ccc(C)cc1 (stereo not drawn) returned HP1b chromo inh 17%, G9a block 45µM*, Six1-Eya2 blk 6, JMJD2A Tudor inh -26% and BAZ2B inh -16%.
`O=C(/C=C/c1cccnc1)c1ccc(F)c(F)c1` gave HP1b chromo inh 24%, G9a block 40µM*, CtBP-E1A blk -1, Six1-Eya2 blk 6, JMJD2A Tudor inh -4% and BAZ2B inh -16%.
`COC(=O)Cn1c(SCCOc2ccccc2Cl)nc2ccccc21` gave HP1b chromo inh 4%, G9a block -31%[59 µM], JMJD2A Tudor inh inconclusive and BAZ2B inh -9%.
`Cc1ccc(S(=O)(=O)N2CCCCC2c2cccnc2)c(C)c1C` (stereo not drawn) gave HP1b chromo inh 36%, G9a block -5%, Six1-Eya2 blk 5, JMJD2A Tudor inh 4% and BAZ2B inh -10%.
`COc1cc(C(=O)NNC(=S)Nc2ccc(S(N)(=O)=O)cc2)cc(OC)c1OC` gave HP1b chromo inh -10%, G9a block 8.9µM*, Six1-Eya2 blk -2, JMJD2A Tudor inh -5%[11.4 µM] and BAZ2B inh -23%.
`O=C(CCCCCCCC(=O)N1CCCC1)N1CCCC1` gave HP1b chromo inh -20%, CtBP-E1A blk 2, Six1-Eya2 blk 11 and JMJD2A Tudor inh -23%.
CCC1CCCCN1CCCNC(=O)c1ccc2c(c1)N(Cc1ccc(F)cc1)C(=O)c1ccccc1S2=O (stereo not drawn) was read as HP1b chromo inh 33%, G9a block inconclusive, CtBP-E1A blk -11, Six1-Eya2 blk 2, JMJD2A Tudor inh -21% and BAZ2B inh -12%[57.1 µM].
Screening Cc1ccc(-c2cc(C(=O)N3CCN(c4ccccc4O)CC3)c3ccccc3n2)cc1 returned HP1b chromo inh -7%, G9a block 40µM*, CtBP-E1A blk -18, Six1-Eya2 blk -16, JMJD2A Tudor inh inconclusive and BAZ2B inh -36%.
`CCOC(=O)c1ccc(NC(=O)Cn2cc(C(=O)C3CC3)c3ccccc32)cc1` gave HP1b chromo inh 26%, G9a block -6%[59 µM], JMJD2A Tudor inh 5% and BAZ2B inh 1%.
`COc1ccc(-c2cc(C(=O)N3CCN(c4ccccc4)CC3)c3ccccc3n2)cc1` gave HP1b chromo inh 6%, G9a block 40µM*, CtBP-E1A blk 8, Six1-Eya2 blk -5, JMJD2A Tudor inh -29% and BAZ2B inh -38%.
CCOC(=O)c1c(NC(=O)C2CCCO2)sc2c1CCC2 (stereo not drawn) was read as HP1b chromo inh 6%, G9a block 0%[59 µM], CtBP-E1A blk 0, Six1-Eya2 blk -2, JMJD2A Tudor inh -5% and BAZ2B inh -36%.
For O=C(Nc1ccc2c(c1)OCCO2)c1coc2ccccc2c1=O the results were HP1b chromo inh 62%, G9a block 8%[59 µM], CtBP-E1A blk 0, Six1-Eya2 blk 0, JMJD2A Tudor inh 28µM* and BAZ2B inh 9%.
For O=C(Nc1nnc(-c2ccccc2)o1)C1CCCN1S(=O)(=O)c1cccs1 (stereo not drawn) the results were HP1b chromo inh 62%, G9a block -27%, CtBP-E1A blk -20, Six1-Eya2 blk -28, JMJD2A Tudor inh inconclusive and BAZ2B inh 50µM*.
Screening COc1cc(NC(=O)Cn2c(=O)n(Cc3ccccc3OC)c(=O)c3cccnc32)cc(OC)c1 returned HP1b chromo inh 16%, G9a block -13%[59 µM], JMJD2A Tudor inh -6% and BAZ2B inh 4%.
Cc1ccc(CN2CCNC(=O)C2CC(=O)N(C)CCc2ccccc2)cc1 (stereo not drawn) was read as HP1b chromo inh 33%, G9a block -1%, CtBP-E1A blk 0, Six1-Eya2 blk 2, JMJD2A Tudor inh -8% and BAZ2B inh -1%.
